The whole screen tested about 310,000 compounds, of which about 2,200 (0.71%) showed an effect of 50% or more. The effect is printed as a negative number. The list comes from a sample in which strong results are over-represented; it also holds similar structures and randomly drawn compounds.

human ether-à-go-go-related gene (hERG) potassium channel, sequence (Q12809 whole entry, looked up): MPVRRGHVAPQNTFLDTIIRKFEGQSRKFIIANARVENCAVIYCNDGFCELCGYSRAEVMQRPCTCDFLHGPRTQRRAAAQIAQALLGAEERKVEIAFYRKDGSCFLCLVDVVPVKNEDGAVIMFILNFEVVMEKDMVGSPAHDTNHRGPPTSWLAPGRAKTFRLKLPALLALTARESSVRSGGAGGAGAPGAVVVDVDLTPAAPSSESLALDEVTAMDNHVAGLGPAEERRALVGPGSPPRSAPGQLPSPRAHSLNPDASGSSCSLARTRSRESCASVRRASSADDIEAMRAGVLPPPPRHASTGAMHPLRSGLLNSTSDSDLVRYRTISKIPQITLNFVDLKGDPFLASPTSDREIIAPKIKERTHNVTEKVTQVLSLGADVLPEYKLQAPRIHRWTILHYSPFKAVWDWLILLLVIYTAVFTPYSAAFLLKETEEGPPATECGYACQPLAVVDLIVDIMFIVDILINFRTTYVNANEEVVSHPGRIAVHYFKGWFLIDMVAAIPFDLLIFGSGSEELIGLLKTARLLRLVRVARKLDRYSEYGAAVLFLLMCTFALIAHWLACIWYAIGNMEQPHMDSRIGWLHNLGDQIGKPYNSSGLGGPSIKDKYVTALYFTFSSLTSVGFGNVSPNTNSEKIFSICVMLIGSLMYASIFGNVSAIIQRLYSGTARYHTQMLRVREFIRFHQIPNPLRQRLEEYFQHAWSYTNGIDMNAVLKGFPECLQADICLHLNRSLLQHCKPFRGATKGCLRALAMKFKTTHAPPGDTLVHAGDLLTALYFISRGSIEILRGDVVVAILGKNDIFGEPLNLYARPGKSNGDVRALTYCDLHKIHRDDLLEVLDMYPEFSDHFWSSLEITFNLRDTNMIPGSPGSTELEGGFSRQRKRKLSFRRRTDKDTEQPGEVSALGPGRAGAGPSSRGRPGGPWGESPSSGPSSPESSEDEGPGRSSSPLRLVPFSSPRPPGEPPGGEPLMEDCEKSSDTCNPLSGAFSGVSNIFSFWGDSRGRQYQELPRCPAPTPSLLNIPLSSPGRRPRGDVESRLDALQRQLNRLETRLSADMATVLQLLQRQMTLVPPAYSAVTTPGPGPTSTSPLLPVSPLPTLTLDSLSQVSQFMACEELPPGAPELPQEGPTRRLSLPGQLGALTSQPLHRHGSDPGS

This test addresses human ether-à-go-go-related gene (hERG) potassium channel (human, UniProt Q12809). The test can be described thus: primary screen, population patch clamp on CHO cells stably expressing hERG; higher = less effect of the substance.
Turning to `Cc1ccc(N/C(N)=N/c2nc(C)cc(C)n2)cc1`, the “hERG current change (%, negative = inhibition) at 1uM” value stood at -24.7%.
In the case of `CCOc1ccc(S(=O)(=O)N2CCC(C(=O)N3CCN(c4ccccc4F)CC3)CC2)cc1C` it was -1.32%; in that of `CN1CCN(CC(=O)Nc2ccc([N+](=O)[O-])cc2Br)CC1`, -55.8%.
In the case of `CC(=O)c1c(C)[nH]c(C(=O)OCC(=O)Nc2ccc(Cl)c(S(=O)(=O)N(C)C)c2)c1C` it was -2.69%; in that of `CC1(C)Cc2c(cnn2-c2ccccc2)C(NC(=O)c2ccc[n+]([O-])c2)C1` (stereo not shown), 8.68%; in that of `CCC1(CC)NC(=O)N(CC(=O)OCC(=O)Nc2ccc(F)c(F)c2F)C1=O`, 4.85%.
For the molecule `O=C(Nc1ccnn1C1CCN(CCCC2CCCC2)CC1)c1ccccc1Cl`, the “hERG current change (%, negative = inhibition) at 1uM” value is given as -99%.
In the case of `COc1cccc(C(=O)N2CCN(C3CCCCC3)CC2)c1.O=C(O)C(=O)O` it was 6.64%; in that of `COc1ccccc1N1CCN(C(=O)c2cc(=O)c3ccc(C)cc3o2)CC1`, 1.21%.
For `COc1ccc(NC(=O)CNS(=O)(=O)c2ccc3nc(C)sc3c2)c(OC)c1`, the “hERG current change (%, negative = inhibition) at 1uM” value is 1.77%.
Then `O=C(/C=C/c1ccoc1)c1ccccc1O`, with 3.71%; and `C(=C\c1ccccc1)/CSc1nnc(-c2ccccc2)n1Cc1ccco1`, with -45.4%.
Then `CCCC(=O)N1CCN(c2ccc(NC(=O)c3ccc(N4CCCC4)c([N+](=O)[O-])c3)cc2Cl)CC1`, with -8.46%; and `COc1ccc(O)c(/C=N/NC(=O)CN2CCS(=O)(=O)CC2)c1`, with 15.5%; and `CCN(CC)CCNc1nc2c(c(=O)[nH]c(=O)n2C)n1CC(O)COc1ccc(Cl)cc1Cl` (stereo not shown), with -66.1%.
With `CN1CCN(c2ccccc2NC(=O)c2cc(Br)ccc2Cl)CC1`, the “hERG current change (%, negative = inhibition) at 1uM” value is given as -53.1%.
In the case of `CC(C)C(=O)Nc1ccc2c(c1)nc(CCN1CCN(c3ccccn3)CC1)n2C` it was 6.24%; in that of `Cc1ccc(C(=O)N/C(=C\c2ccc(F)cc2)C(=O)NCCN2CCOCC2)cc1`, -79.1%; in that of `CCCCNC(=O)c1cc2c(=O)n3cccc(C)c3nc2n(Cc2ccncc2)c1=N`, -75.4%.
In the case of `O=C(Cc1ccc(Cl)cc1)N1CCN(C(=O)c2ccco2)CC1`, the “hERG current change (%, negative = inhibition) at 1uM” value is listed as 4.2%.
In the case of `Cc1nc2ccccc2cc1C(=O)Nc1ccccc1Cl` it was 3.5%; in that of `CN1CCN(C(=O)c2ccc3c(Cl)c4c(nc3c2)CCCC4)CC1`, -0.735%; in that of `O=C(COc1ccccc1)N1CCN(S(=O)(=O)c2cccs2)CC1`, -7.49%.
Turning to `COc1cc(S(=O)(=O)N2CCN(C(=O)c3ccco3)CC2)ccc1Cl`, the “hERG current change (%, negative = inhibition) at 1uM” value was 8.83%.
In the case of `COc1ccc(NC(=O)c2cc([N+](=O)[O-])ccc2NC(=O)CNCc2ccccn2)c(OC)c1` it was 9.51%; in that of `NC(=O)CSc1n[nH]c(=O)n1CCc1ccccc1`, 10.4%.
In the case of `CCCN1C2CCCC1CC(NC(=S)Nc1cccc(C)c1)C2` (stereo not shown) it was -12.7%.
As to `C/C(N)=C(/C#N)C(=O)CSc1nc2cc(Cl)ccc2s1`, the “hERG current change (%, negative = inhibition) at 1uM” value is recorded as -7.65%.
Then `Cc1ccc(C(=O)NCCCN2CCN(CCCNC(=O)c3ccc(C)cc3)CC2)cc1`, with -36.5%; and `Cc1nc2ccccc2c(=O)n1NC(=O)/C=C/c1ccc(Br)cc1`, with 2.25%; and `COc1cccc(CN(C)CC2CCCN(CCc3ccc(Cl)cc3)C2)c1OC` (stereo not shown), with -3.32%.
In the case of `C=CCn1c(SCC(=O)C(C)(C)C)nnc1-c1cccs1` it was -9.56%.
As to `Cc1ccc(-c2nn(-c3ccccc3Cl)cc2C(=O)NCC2CCCO2)cc1` (stereo not shown), the “hERG current change (%, negative = inhibition) at 1uM” value is 18.4%.
In the case of `Cc1ccc(SCC(=O)Nc2ccc(C(=O)Nc3ccc(O)cc3)cc2)cc1` it was 12.6%; in that of `CCCOc1cccc(C(=O)N(Cc2ccco2)C2CCS(=O)(=O)C2)c1` (stereo not shown), 3.56%; in that of `COc1cc(OC)cc(-c2nc(SCC(=O)Nc3ccccc3F)n[nH]2)c1`, 11.9%.
As to `CCOC(=O)CSc1nc2ccccc2c(=O)n1CC1CCCC1`, the “hERG current change (%, negative = inhibition) at 1uM” value is recorded as -63.8%.
In the case of `Cc1ccc(S(=O)(=O)N(CC(O)CN(C)C)c2ccccc2)cc1.Cl` (stereo not shown) it was -43.8%; in that of `CCOC(=O)c1c(CSc2ccc(C)cc2)n(C)c2cc(Br)c(O)c(CN(C)C)c12.Cl.O`, 18%.
Then `Cc1cccc(-n2c(SCC(=O)NC3CCCC3)nnc2-c2ccoc2C)c1`, with -68.6%; and `CCCC(=O)Nc1cc(C(=O)O)ccc1Sc1ccc(C)cc1`, with 10.9%.
In the case of `CCOC(=O)C1CCCN(Cc2nc(N)nc(Nc3ccc(C)cc3)n2)C1` (stereo not shown) it was -47.6%.
`Cc1c(CCOC(=O)c2ccc([N+](=O)[O-])cc2)sc[n+]1CC(=O)c1ccccc1.[Br-]`: the “hERG current change (%, negative = inhibition) at 1uM” value was -6.66%.
In the case of `COc1ccccc1N1CCN(C(=O)Nc2ccc([N+](=O)[O-])cc2)CC1` it was -10.6%; in that of `COC(=O)c1ccc(N2C(=O)CC(N(C)Cc3ccccc3)C2=O)cc1` (stereo not shown), 13.1%.
In the case of `Nc1nc(CN2CCC(Cc3ccccc3)CC2)nc(Nc2ccccc2)n1` it was -87.4%.
In the case of `CCc1ccccc1NC(=O)c1ccc(Cn2cc([N+](=O)[O-])cn2)cc1` it was -3.78%; in that of `CSc1cccc(NC(=S)NCCCN2CCN(c3ccc(F)cc3)CC2)c1`, -3.39%.
Consider `Br.CC1CC(C)CN(CC(=O)c2ccc(OC(F)F)cc2)C1` (stereo not shown), for which the “hERG current change (%, negative = inhibition) at 1uM” value was -96.1%.
Then `Nc1cccc(Cl)c1N1CCOCC1`, with 9%; and `COc1ccc(/C=N/NC(=O)c2ccccc2F)cc1CN1CCN(c2ccc(F)cc2)CC1`, with -64.4%.
`Clc1ccc2c(c1)C(c1ccccc1Cl)=NCc1nnc(Br)n1-2.c1ccccc1`: the “hERG current change (%, negative = inhibition) at 1uM” value is given as 2.57%.
Then `c1cnc2ccc(C(c3nnnn3C3CCCC3)N3CCN4CCCC4C3)cc2c1` (stereo not shown), with -19.5%.
Then `Cc1ccc2nc(NCCO)nc(-c3ccccc3)c2c1`, with 1.36%; and `CS(=O)(=O)c1ccc(Cl)c(NC(=O)c2cc(S(=O)(=O)N3CCOCC3)ccc2N2CCCC2)c1`, with -60.2%.

(Values after publication PMC4336329 (PLoS ONE, 2015).)
